Screening results (PubChem BioAssay)
SW480 rerep: A quantitative high throughput screen for small molecules that induce DNA re-replication in SW480 colon adenocarcinoma cells; SW480 DNA re-replication, Hoechst DNA content imaging, 48 h; Potency, µM (top dose mostly 46.1 µM), for inactives: at the top dose re-replication activation, actives largely listed as activators; 1.8% of 340,000 active; AID 624297, 2012; also: potency is read from the fitted curve at half-maximal effect; % of control where 0% means no effect; nearly all actives have a fitted effect of over 55% in size
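Cells (250 per well) received 23 nL compound or DMSO by pin tool and were kept 48 hr at 37 C, 5% CO2. Nuclei were then stained with Hoechst for 40 min and scanned for DNA content.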
KB-3-1 cytotox: qHTS assay for MDR1-selective chemotherapeutics: Primary screen using the parental adenocarcinoma cell KB-3-1. 1.4% of 400,000 active. KB-3-1 viability, CellTiter-Glo ATP luminescence, 72 h. Potency, µM (top dose mostly 46.1 µM), actives largely listed as cytotoxic; also: potency is read from the fitted curve at half-maximal effect; % is scaled to controls: 0 for no effect and ±100 for the full control effect; nearly all actives have a fitted effect of over 60% in size
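Multi-concentration cytotoxicity screen in KB-3-1 cells grown in DMEM lacking phenol red with 10% FBS. After 72 h at 37 °C with compound, ATP-dependent luminescence was recorded.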
KB-V1 cytotox: qHTS assay for MDR1-selective chemotherapeutics: Primary screen using the drug-selected MDR subline cells KB-V1; KB-V1 MDR cells viability, CellTiter-Glo, 72 h; Potency, µM (titrated, usually from 46.1 µM), most hits filed as cytotoxic; 3.4% of 400,000 active; AID 1347076, 2019; also: potency is read from the fitted curve at half-maximal effect; % is scaled to controls: 0 for no effect and ±100 for the full control effect; nearly all actives have a fitted effect of over 60% in size
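qHTS viability screen in drug-selected KB-V1 MDR cells: 72 h compound treatment at 37 degrees C, ATP luminescence end point.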
D3 antag: qHTS of D3 Dopamine Receptor Antagonist: qHTS; D(3) dopamine receptor (Homo sapiens), P35462; D3R cells, DiscoveRx beta-arrestin luminescence, antagonist mode; active compounds read low; max response, negative = inhibition, %; 2.5% of 360,000 active; AID 652054, 2013; in the data active = max response below about -50%; inconclusive = no clear call, values can overlap the other calls; also: % is scaled to controls: 0 for no effect and ±100 for the full control effect
Target sequence (P35462 whole entry, looked up): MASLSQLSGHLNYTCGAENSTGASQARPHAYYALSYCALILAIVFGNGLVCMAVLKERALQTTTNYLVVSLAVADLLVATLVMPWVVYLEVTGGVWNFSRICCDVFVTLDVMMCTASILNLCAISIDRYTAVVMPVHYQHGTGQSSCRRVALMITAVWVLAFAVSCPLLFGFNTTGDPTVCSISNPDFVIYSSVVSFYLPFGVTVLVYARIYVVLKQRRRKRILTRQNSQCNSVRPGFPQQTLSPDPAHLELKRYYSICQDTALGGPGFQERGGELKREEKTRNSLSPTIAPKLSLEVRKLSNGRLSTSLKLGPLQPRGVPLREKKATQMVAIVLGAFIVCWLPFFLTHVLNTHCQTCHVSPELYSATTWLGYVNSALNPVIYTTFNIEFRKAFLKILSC
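Cells plated overnight at 1500 cells/well, then exposed to library compounds with dopamine controls for 90 minutes at 37 degrees C. DiscoveRx reagent added for 30–60 minutes at room temperature; luminescence read, quantitative HTS format.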
MCF10A rerep: A quantitative high throughput screen for small molecules that induce DNA re-replication in MCF 10a normal breast cells; MCF 10A DNA re-replication, Hoechst nuclear intensity, 48 h; Potency, µM (titrated, usually from 46.1 µM), for the others: at the top dose activity, positive = re-replication, actives largely listed as activators; 2.9% of 350,000 active; AID 624296, 2012; also: potency is read from the fitted curve at half-maximal effect; % of control where 0% means no effect; nearly all actives have a fitted effect of over 50% in size
D3 ag: qHTS of D3 Dopamine Receptor Agonist: qHTS; D(3) dopamine receptor (Homo sapiens), P35462; D3R DiscoveRx beta-arrestin cells, luminescence, 90 min; max activation, %; 0.58% of 410,000 active; in the data active = max activation above about 30%; also: 0% is about no effect
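Cells at 1500/well, incubated overnight, then treated with pinned compounds (dopamine as control) for 90 min at 37 degrees C. DiscoveRx reagent added for 30 - 60 minutes at room temperature; luminescence read.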
The depositor's hits bear a star; i = inactive; ? = inconclusive; nt = no result given; [ ] = dose if it differs, or a comment. In the library only some 8.9% were active in any assay of this set; here they are far more common. Unless noted, calls follow the shape of the dose curve; as a rule, active = well fitted curve in the direction sought with a large enough effect; inconclusive = small, poorly fitted or top-dose-only effect, or another doubt; inactive = no such curve, though single readings can be large; an effect the other way counts as inactive or inconclusive.

SMILES | SW480 rerep | KB-3-1 cytotox | KB-V1 cytotox | D3 antag | MCF10A rerep | D3 ag
CCCN1CCN(C(=S)Nc2ccc3nc(N4CCN(CC)CC4)cc(C)c3c2)CC1 | ? | i | i | -8.6 | 18.4µM* | -7.9
C=CCNc1nc2cc(-c3ccccc3C)sc2c(=O)n1C | nt | 20.6µM* | ? | 16.7 | nt | -0.8
O=C(O)c1ccc(Cl)c(S(=O)(=O)N(Cc2ccccc2)c2ccccc2)c1 | 0.5% | i | i | -2.9 | 9.1% | 10.2
C=CCC[C@H](CCCCC)OC(=O)/C=C/[C@@H](O)[C@H](O)C[C@@H](O)CC=C | nt | i | ? | -2.4 | nt | -1.2
CCOC(=O)COc1cc(-n2c(=S)[nH]c3cc(OC)c(OC)cc3c2=O)c(Cl)cc1Cl | -4.8% | i | i | ? | 23.1µM* | -14.5
COc1ccc(NC(=O)CC2CCCCC2)cc1OC | 7.31µM* | i | i | -12.6 | 5.8µM* | 1.5
O=S(=O)(c1ccc(Cl)cc1)c1nc(-c2ccccc2)oc1N1CCN(c2ccccc2)CC1 | nt | i | i | nt | nt | -12.2
CC(C)C(=O)Nc1ccccc1C(=O)OCc1cc(=O)n2nc(C3CC3)sc2n1 | nt | i | i | nt | nt | 4.6
CNc1nc(-c2ccccc2)c2sccc2n1 | nt | i | i | -74.2* | nt | -12.9
COc1ccc(O)c(C(=O)CC(=O)c2cccnc2)c1 | -10.2% | i | i | 5.0 | -10.7% | -6.7
CCOC(=O)N1CCN(Cc2ccc3c(c2)OCO3)CC1 | -0.7% | i | i | -28.2 | ? | 10.1
COc1ccccc1Nc1nc(-c2ccccc2)nc2ccccc12 | 0.581µM* | i | i | 56.9 | 4.9% | 1.0
S=C1NC(c2cccs2)=CC(c2ccc(Br)cc2)N1 (centres undefined) | 20.6µM* | i | ? | -28.3 | ? | -11.3
Cc1ccc(S(=O)(=O)N2CCOCC2)cc1C(=O)NCCN1C(=O)S/C(=C\c2ccccc2Cl)C1=O | 0.2% | ? | ? | 13.4 | 8.1% | 5.6
COc1cccc(-c2ccc3c(N)c(C(=O)Nc4ccccc4C)sc3n2)c1 | nt | i | i | nt | nt | 8.5
CCOC(=O)CSc1nc2ccc(NC(=O)COc3ccccc3C)cc2s1 | nt | i | i | nt | nt | 4.2
CC(=NNC(=S)N1CCN(c2ccccn2)CC1)c1nccs1 | ? | ? | ? | -20.9 | ? | 8.6
CCC(C)Sc1cccc(-c2nc3cnccn3c2NC2CCCCC2)c1 (centres undefined) | ? | ? | ? | 76.0 | 18.4µM* | 23.4
CCN(CC)CCNC(=S)Nc1ccc2nc(N3CCCC3)cc(C)c2c1 | ? | 14.6µM* | i | 3.0 | ? | -4.8
CCn1nc(NC(=O)C2CCCO2)c2cc3cccc(C)c3nc21 (centres undefined) | 18.4µM* | i | i | 18.2 | ? | 6.8
CCS(=O)(=O)N1CCN(C(C)CCc2ccccc2)CC1 (centres undefined) | -5.0% | i | i | -51.4* | 0.4% | 13.8
CCn1c(COc2ccccc2C)nnc1SCC(=O)N1CCN(c2ccccc2)CC1 | 0.6% | ? | 8.2µM* | -17.2 | -3.7% | -4.2
CCn1cc([N+](=O)[O-])c(C(=O)Nc2ccn(C34CC5CC(CC(C5)C3)C4)n2)n1 | -0.1% | i | i | 3.0 | 16.4% | 2.7
COc1ccc(NC(=O)CSc2nc3cc(OC)c(OC)cc3c3nc(-c4ccccc4)nn23)cc1Cl | nt | i | ? | nt | nt | -12.0
C=CS(=O)(=O)N(Cc1ccccc1Br)[C@H](CO)Cc1ccccc1 | ? | ? | ? | 19.6 | 16.4µM* | 15.7
SMILES | SW480 rerep | KB-3-1 cytotox | KB-V1 cytotox | D3 antag | MCF10A rerep | D3 ag
COc1ccccc1-c1cc(C(=O)NCc2ccc(Cl)cc2)no1 | 1.4% | i | i | ? | 6.8% | -51.6
Cc1ccc(N=C2NC(=O)CC(C(=O)Nc3cc(C(F)(F)F)ccc3Cl)S2)cc1 (centres undefined) | nt | i | i | nt | nt | -13.6
Cc1ccc(Nc2n[nH]c(=S)s2)cc1 | nt | i | i | -51.1* | nt | -6.9
COc1ccc(C2CC(=O)Oc3c(C(CCN4CCN(c5ccccc5)CC4)c4ccc(N(C)C)cc4)c(OC)cc(OC)c32)cc1 (centres undefined) | -1.1%[9.22 µM] | i | ? | -84.1* | 0.3% | -47.1
CSc1ccccc1NC(=O)CN(C)C(=O)C1CC(=O)N(C(C)c2ccccc2)C1 (centres undefined) | 1.9% | i | i | -15.6 | 1.1% | -1.1
CCCCCCCCN1C(=O)[C@H](CC(=O)NCCCOCCCC)C[C@@]2(C(=O)OC)CCCCC=C12 | nt | ? | 13µM* | 3.3 | nt | 86.5*
Cc1oc(-c2cccc(Cl)c2)nc1CN1CCC(C(=O)NCCc2ccc(Cl)cc2)CC1 | nt | i | i | nt | nt | -10.8
O=C(N/N=C/C=C/c1ccccc1[N+](=O)[O-])c1cccs1 | -8.3% | i | ? | ? | ? | -9.7
COc1cc(OC)nc(Nc2nc(C(N)CCc3ccccc3)cs2)n1 (centres undefined) | nt | i | i | 7.0 | nt | 34.1*
Cn1c(=O)c(C(=O)COC(=O)c2cc(C3CC3)nc3ccccc23)c(N)n(Cc2ccccc2)c1=O | 7.6% | i | ? | 19.2 | ? | -3.2
O=C(c1ccccc1)c1cc(Cl)ccc1N1C(=O)C=CC1=O | 18.4µM* | i | i | -92.3* | ? | -27.9
CCc1nn(CC(=O)N2CCC(C)CC2)c(=O)c2cc3occc3n12 | nt | i | i | nt | nt | -11.2
CC(C)(C)C(=O)Nc1sc2c(c1-c1nc3ccccc3[nH]1)CCCC2 | 1.7% | i | i | 20.2 | 13µM* | -4.2
Cc1cc(C)n2nc(SCC(=O)Nc3cc(Cl)ccc3C)nc2n1 | nt | i | ? | nt | nt | 8.4
N/C(=N\c1nc2c(c(=O)[nH]1)CCC2)Nc1cccc2ccccc12 | 0.2% | 23.1µM* | ? | 20.3 | -7.8% | -4.3
